Rows were chosen to be rich in hits. Some 1.2% of all compounds tested hit in one or more screens of this group.
RGS16-Gao – RGS16-Galphao interaction regulator (human); AID 1441; 0.38% of 220,000 active; binding response (% of control), % at 10 µM; bead-based flow cytometry RGS16-Galphao binding, fluorescence; actives lie on both sides; O15492+P09471;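 note: Galphao activated by GDP with aluminum fluoride before binding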
Target sequence (O15492 whole entry, looked up): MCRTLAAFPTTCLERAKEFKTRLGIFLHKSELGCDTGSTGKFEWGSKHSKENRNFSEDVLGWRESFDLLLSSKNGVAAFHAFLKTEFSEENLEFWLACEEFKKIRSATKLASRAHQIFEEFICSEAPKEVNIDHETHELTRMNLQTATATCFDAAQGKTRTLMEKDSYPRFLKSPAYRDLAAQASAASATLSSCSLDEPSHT
Target sequence (P09471 whole entry, looked up): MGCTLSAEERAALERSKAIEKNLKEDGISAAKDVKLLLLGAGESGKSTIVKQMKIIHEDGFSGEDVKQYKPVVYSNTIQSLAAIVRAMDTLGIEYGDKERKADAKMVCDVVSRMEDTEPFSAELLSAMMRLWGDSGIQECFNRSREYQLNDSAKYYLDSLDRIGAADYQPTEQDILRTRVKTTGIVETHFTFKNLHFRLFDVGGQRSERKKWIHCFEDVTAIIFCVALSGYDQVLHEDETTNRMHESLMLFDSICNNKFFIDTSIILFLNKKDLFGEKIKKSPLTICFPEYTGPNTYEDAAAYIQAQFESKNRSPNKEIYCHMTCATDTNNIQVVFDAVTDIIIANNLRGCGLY
RGS4-Gao reg – human RGS4-Galphao interaction regulation; 0.33% of 220,000 active; Multiplexed bead flow cytometry, RGS4-Galphao binding; actives lie on both sides; binding response (% of control), % at 10 µM; P09471; in the data active = binding response below about 49% or above about 150%; inactive = in between;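 note: fluorescent Galphao activated with aluminum fluoride binding bead-coupled RGS4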
Target sequence (P09471 whole entry, looked up): as above
RGS7-Gao – modulates binding of RGS7 to human Galphao. binding response (% of control), % at 10 µM. P09471. 0.35% of 220,000 active. Multiplexed bead flow cytometry; actives lie on both sides; in the data active = binding response below about 49% or above about 150%; inconclusive = no clear call, values can overlap the other calls; inactive = in between;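 note: fluorescent Galphao held in activated GDP-AlF4 state binding bead-coupled RGS7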
Avidin bead fluor – compound fluoresces at 488/530 nm on avidin beads; compound fluorescence 488/530 nm, flow cytometry; active compounds read high; 0.38% of 220,000 active; AID 1775; fluorescence (KMESF) at 10 µM; in the data active = fluorescence above about 47
GSH fluor – compound fluoresces at 488/530 nm on GSH beads; GSH beads flow cytometry, compound fluorescence 488/530 nm; active compounds read high; fluorescence (KMESF) at 10 µM; 0.25% of 190,000 active; in the data active = fluorescence above about 89;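 note: glutathione beads carrying GST-tagged Bcl family fusion proteins plus one bare bead set; values are compound well signal with DMSO vehicle wells as background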
RGS8-Gao – regulators of human RGS8-Galphao interaction; multiplexed bead flow cytometry, RGS8-Galphao binding; actives lie on both sides; response (percent of control binding), % at 10 µM; P09471; 0.34% of 220,000 active; in the data active = response below about 60% or above about 140%; inactive = in between;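 note: Galphao activated as the GDP aluminium fluoride complex binding bead-coupled RGS8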
RGS-Gao – modulates binding between human RGS4 and Galphao; RGS4–Galpha-o binding response, % at 10 µM; 99% of 1,600 active; shares compounds with RGS16-Gao; multiplexed bead flow cytometry, RGS–Galpha-o binding;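 note: fluorescently labeled Galpha-o bound to GDP with aluminium fluoride binding biotinylated RGS beads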
Biotin-avidin – biotin-avidin bead binding disruption counter-screen. shares compounds with RGS16-Gao. streptavidin beads, fluorescein-biotin binding, flow cytometry. inhibition, % at 10 µM. 1,700 tested, under 10 active;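 active = inhibition above 50%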;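 note: median green fluorescence of gated singlet beads compared with DMSO control wells; 0% = DMSO wells and 100% = complete loss of bead fluorescence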
RGS8-Gao confirm – confirmation of regulators of human RGS8-Galphao interaction; shares compounds with RGS16-Gao; bead-based flow cytometry RGS8-Galphao binding, fluorescence; actives lie on both sides; binding response (% of control), % at 10 µM; 3% of 1,700 active; AID 1836; in the data active = binding response below about 72% or above about 130%; inactive = in between;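 note: Galphao activated as GDP AlF4 complex before binding bead RGS8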
RGS7-Gao confirm – RGS7-Galphao interaction regulation, single point confirmation; shares compounds with RGS16-Gao; bead-based flow cytometry RGS7-Galphao binding; actives lie on both sides; response (percent of control binding), % at 10 µM; 7.8% of 1,700 active; in the data active = response below about 75% or above about 130%; inactive = in between;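 note: fluorescent Galphao activated with GDP and aluminum fluoride binding bead-coupled RGS7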
RGS16-Gao conf – confirmation of regulators of human RGS16-Galphao interaction; shares compounds with RGS16-Gao; bead-based flow cytometry, RGS16-Galphao binding; actives lie on both sides; response (% of control binding), % at 10 µM; 4% of 1,700 active; AID 1838; in the data active = response below about 74% or above about 130%; inactive = in between;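 note: Galphao activated as the GDP aluminium fluoride complex binding bead-coupled RGS16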
RGS4-Gao single – confirmation of regulators of human RGS4-Galphao interaction; shares compounds with RGS16-Gao; RGS4-Galphao binding, multiplexed bead flow cytometry; actives lie on both sides; binding response (% of control), % at 10 µM; 4% of 1,700 active; in the data active = binding response below about 74% or above about 130%; inactive = in between
RGS19-Gao single – RGS19-Galphao interaction regulation, single point confirmation | shares compounds with RGS16-Gao | bead-based flow cytometry RGS19-Galphao binding; actives lie on both sides | response (percent of control binding), % at 10 µM | 5% of 1,700 active; in the data active = response below about 50% or above about 160%; inactive = in between;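 note: 100% = no compound control and 0% = blank background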
Numbers without * were called inactive; ? = inconclusive; nt = not tested or not shown; [ ] = dose if it differs, or a comment. Unless noted, the rule behind the calls is not given here.

SMILES | RGS16-Gao | RGS4-Gao reg | RGS7-Gao | Avidin bead fluor | GSH fluor | RGS8-Gao | others
C=CCn1c(O)c(C(C)=NCCc2ccccc2)c(=O)[nH]c1=O | 99 | 99 | 99 | 51* | 24 | 102
O=c1[nH]c(=O)n(Cc2ccco2)c(O)c1C=NCc1cccs1 | 95 | 96 | 95 | 32 | 13 | 97
CCOP(=O)(OCC)C(O)c1cccnc1 (centres undefined) | 113 | 132 | ? | 81* | nt | 109
Cc1onc(-c2c(Cl)cccc2Cl)c1/C(N)=N/OC(=O)N(C)C | 91 | 86 | ? | 3 | nt | 91
O=C(COc1ccc(Cl)cc1)N(c1ccc(Cl)cc1)C1CN2CCC1CC2 (centres undefined) | 98 | 100 | ? | 8 | nt | 103
[N-]=[N+]=NC1C[C@H](n2ccc(=O)[nH]c2=O)O[C@@H]1CO (some centres undefined) | 97 | 101 | 103 | 10 | 23 | 101
Cn1c(O)c(C=NCCc2c[nH]c3ccccc23)c(=O)n(C)c1=O | 103 | 105 | 108 | 15 | 14 | 98
Oc1ccc2c3c1O[C@H]1c4[nH]c5ccccc5c4C[C@@]4(O)C(C2)N(CC2CC2)CC[C@]314 | 94 | 96 | 100 | 7 | 66 | 94
CC1Oc2cc3c(-c4c(O)cc(O)c5c(O)c6c(cc45)OC(C)C(C)C6=O)c(O)cc(O)c3c(O)c2C(=O)C1C (centres undefined) | 15* | 14* | ? | 0 | nt | 36*
COC(=O)c1c(C)n(Cc2ccc3c(c2)OCO3)c2ccc(O)cc12 | 113 | 106 | 104 | 41 | 49 | 100
CCOC(=O)N1CCC(NC(=O)CCc2nc(C3=CCN(C)CC3)no2)CC1 | 109 | 125 | 190*[activator] | 166* | 23 | 101 | RGS-Gao=125*
CC1(C)CN=C(Nc2ccc(F)c(Cl)c2)S1 | 105 | 105 | ? | 3 | nt | 102
Nc1c([N+](=O)[O-])cc(F)c(N2CCNCC2)c1Br | 40 | 44* | 39* | 0 | 10 | 52* | Biotin-avidin=0;RGS8-Gao confirm=104;RGS7-Gao confirm=101;RGS16-Gao conf=104;RGS4-Gao single=99;RGS19-Gao single=89
O=c1[nH]c(O)c(/C=C2\C=NN=C2c2ccccc2)c(=O)[nH]1 | 84 | 93 | 87 | 5 | 266* | 84
CC(C)N1C(=O)CC2(CC[N+](C)(CCOC(=O)C(O)(c3ccccc3)c3ccccc3)CC2)C1=O (centres undefined) | 25* | 32* | 27* | 4 | 34 | 32* | Biotin-avidin=3;RGS8-Gao confirm=104;RGS7-Gao confirm=102;RGS16-Gao conf=101;RGS4-Gao single=102;RGS19-Gao single=85
Cc1cccc(N2C(=O)NC(=O)/C(=C\c3cccn3-c3ccc(Cl)cc3)C2=O)c1 | 95 | 129 | 233*[activator] | 402* | 12 | 89 | RGS-Gao=129*
Cc1c(C(c2ccc(F)cc2)c2c(O)c3ccccc3oc2=O)c(=O)n(-c2ccccc2)n1C (centres undefined) | 84 | 67 | 38* | 3 | 21 | 46* | RGS-Gao=67*;Biotin-avidin=0;RGS8-Gao confirm=108;RGS7-Gao confirm=110;RGS16-Gao conf=113;RGS4-Gao single=106;RGS19-Gao single=112
NNc1n[nH]c(=S)n1N | 144 | 144 | ? | 88* | nt | 104
Nc1c2c(nc3sc4c(c13)CCCCC4)CCCC2 | 89 | 102 | 104 | 3 | 10 | 97
O=P(O)(O)C#Cc1ccccc1 | 95 | 98 | 97 | 9 | 261* | 97
CC(C)(C)c1nc(NCc2ccc3c(c2)OCO3)c2nnn(Cc3ccccc3Cl)c2n1 | 104 | 101 | 102 | 4 | 141* | 100
O=C(Cn1cc(C(=O)c2ccccc2)c2ccccc21)NCc1ccco1 | 111 | 103 | 108 | 50* | 20 | 105
Nc1ccccc1N=Cc1c(O)n(CCC2=CCCCC2)c(=O)[nH]c1=O | 100 | 100 | 96 | 19 | 10 | 100
O=C1NC(c2cccnc2)Nc2sc3c(c21)CCCC3 (centres undefined) | 23* | 86 | 94 | 4 | 29 | 72 | RGS-Gao=86*;Biotin-avidin=-3;RGS8-Gao confirm=101;RGS7-Gao confirm=98;RGS16-Gao conf=100;RGS4-Gao single=99;RGS19-Gao single=94
CC(C)N1CC=C(c2c[nH]c3ccccc23)CC1 | 97 | 95 | 98 | 22 | 19 | 96
SMILES | RGS16-Gao | RGS4-Gao reg | RGS7-Gao | Avidin bead fluor | GSH fluor | RGS8-Gao | others
O=C(COc1ccc2ccccc2c1)N1CCN(CC2CC3C=CC2C3)CC1 (centres undefined) | 110 | 100 | 112 | 50* | 17 | 104
C=CCn1c(O)c(C=NCCN(C)C)c(=O)[nH]c1=O | 97 | 93 | 93 | 16 | 4 | 102
CC1(C)CSC(Nc2ccc(F)c(Cl)c2)=N1 | 109 | 104 | 103 | 7 | 253* | 105
S=C1CN=C(c2ccccc2Cl)c2cc(Cl)ccc2N1 | 100 | 95 | 94 | 5 | 119* | 100
CNc1cc(Cl)c2nonc2c1[N+](=O)[O-] | 86 | 96 | ? | 10 | 12 | 86
CC(C)NS(=O)(=O)c1ccc(OCC(=O)N2CCN(C)CC2)cc1 | 381 | 134 | 130 | 5 | 20 | 185*[activator] | RGS-Gao=134*
CN(C)CCN=Cc1c(O)n(-c2cccc(C(F)(F)F)c2)c(=O)[nH]c1=O | 109 | 100 | 97 | 10 | 266* | 98
O=C(O)c1sc2cc(Cl)ccc2c1Cl | 104 | 108 | ? | 9 | nt | 105
CN(C)P(=O)(NC(=O)c1cccn1C)N(C)C | 102 | 104 | 105 | 14 | 8 | 102
